# Test results from the supplement of paper PMC6555819.
# What was measured:
# Experiment in all cases: PBM binding z-score (relative to random genomic background probes); higher = stronger binding; sequences stand for … in GC…GCGATTGACAGCGTAGAATGAAGG
# [1] = tested on: PPARg:RXRa DBDmut IVT, anti-RXR (DBD mutation: RXRa K156A/R161A, NR concentration 270 nM, RXRa partner concentration 90 nM)
# Outline: (§1)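 Custom Agilent 4×180K protein-binding microarrays carried double-stranded probes, each with a 34-nt variable region. These regions held direct-repeat seeds, single-nucleotide variants, half-site ablations and random human genomic background sequences. Ligand-free nuclear receptor dimers were incubated on the arrays for 1 h, antibodies against each partner (one per run) detected binding, and scanned fluorescence was regression-normalized. Binding z-scores take the random background probes as reference.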
# [2] = tested on: PPARg:RXRa IVT, anti-PPARg (NR concentration 270 nM, RXRa partner concentration 90 nM)
# Outline: as §1
# [3] = tested on: PPARg DBDmut:RXRa IVT, anti-PPARg (DBD mutation: PPARg1 K132A/R137A, NR concentration 270 nM, RXRa partner concentration 90 nM)
# Outline: as §1
# [4] = tested on: PPARg DBDmut IVT, anti-PPARg (DBD mutation: PPARg1 K132A/R137A, NR concentration 270 nM)
# Outline: as §1
# [5] = tested on: PPARg homodimer (NR concentration 180 nM)
# Outline: as §1
# [6] = tested on: PXR:RXRa (NR concentration 270 nM, RXRa partner concentration 90 nM)
# Outline: as §1
# [7] = tested on: PXR homodimer (NR concentration 270 nM)
# Outline: as §1
# [8] = tested on: RARa:RXR (NR concentration 270 nM, RXRa partner concentration 90 nM)
# Outline: as §1
# [9] = tested on: RARa homodimer (NR concentration 270 nM)
# Outline: as §1
# [10] = tested on: RARb:RXRa (NR concentration 270 nM, RXRa partner concentration 90 nM)
# Outline: as §1
sequence,measurement,setting,value
TCAGACAGGTGAGGGTAACTCAGGTACGCAGTCG,PBM binding z-score,[1],2.09
same,PBM binding z-score,[2],1.08
same,PBM binding z-score,[3],0.134
same,PBM binding z-score,[4],-0.531
same,PBM binding z-score,[5],0.237
same,PBM binding z-score,[6],0.408
same,PBM binding z-score,[7],-0.0185
same,PBM binding z-score,[8],0.722
same,PBM binding z-score,[9],-0.208
same,PBM binding z-score,[10],1.02
ATCGAAAGGTCGAGGTAAGTATAGAGAAAGGGAA,PBM binding z-score,[1],0.0665
same,PBM binding z-score,[2],1.66
same,PBM binding z-score,[3],1.14
same,PBM binding z-score,[4],1.3
same,PBM binding z-score,[5],1.24
same,PBM binding z-score,[6],2.31
same,PBM binding z-score,[7],0.464
same,PBM binding z-score,[8],3.24
same,PBM binding z-score,[9],1.21
same,PBM binding z-score,[10],4.06
CGAACTAGGACAGAACAGGACAGTGAAGGATGAT,PBM binding z-score,[1],3.37
same,PBM binding z-score,[2],2.51
same,PBM binding z-score,[3],0.329
same,PBM binding z-score,[4],1
same,PBM binding z-score,[5],-0.301
same,PBM binding z-score,[6],-0.366
same,PBM binding z-score,[7],-0.302
same,PBM binding z-score,[8],-0.649
same,PBM binding z-score,[9],0.312
same,PBM binding z-score,[10],0.117
TAGCCTAGGTCATGGGCCAGGATACCACGCGAAC,PBM binding z-score,[1],1.37
same,PBM binding z-score,[2],3.45
same,PBM binding z-score,[3],0.121
same,PBM binding z-score,[4],0.0645
same,PBM binding z-score,[5],0.888
same,PBM binding z-score,[6],1.54
same,PBM binding z-score,[7],-0.528
same,PBM binding z-score,[8],2.52
same,PBM binding z-score,[9],-0.123
same,PBM binding z-score,[10],3.8
TCGAGTTGGTTAGGGGCATTCAGAATGGCGTCGA,PBM binding z-score,[1],0.816
same,PBM binding z-score,[2],-0.123
same,PBM binding z-score,[3],-0.765
same,PBM binding z-score,[4],-0.477
same,PBM binding z-score,[5],0.182
same,PBM binding z-score,[6],1.14
same,PBM binding z-score,[7],2.82
same,PBM binding z-score,[8],0.232
same,PBM binding z-score,[9],0.104
same,PBM binding z-score,[10],0.514
TAAATGAGGTTATAAGATCAGGGAACGTTGCAAA,PBM binding z-score,[1],2.84
same,PBM binding z-score,[2],2.73
same,PBM binding z-score,[3],1.59
same,PBM binding z-score,[4],1.61
same,PBM binding z-score,[5],0.912
same,PBM binding z-score,[6],1
same,PBM binding z-score,[7],0.251
same,PBM binding z-score,[8],1.62
same,PBM binding z-score,[9],0.307
same,PBM binding z-score,[10],1.33
AGTCAAAGTTCAGGACGAGGTAACGCAAAGCACG,PBM binding z-score,[1],-0.0629
same,PBM binding z-score,[2],1.75
same,PBM binding z-score,[3],0.41
same,PBM binding z-score,[4],-0.132
same,PBM binding z-score,[5],1.73
same,PBM binding z-score,[6],2.72
same,PBM binding z-score,[7],1.03
same,PBM binding z-score,[8],2.78
same,PBM binding z-score,[9],0.826
same,PBM binding z-score,[10],4.33
TCTGCTACGTCAACGATGGTCAGCTAATCTGCTA,PBM binding z-score,[1],0.824
same,PBM binding z-score,[2],-0.0517
same,PBM binding z-score,[3],-0.273
same,PBM binding z-score,[4],0.303
same,PBM binding z-score,[5],-1.54
same,PBM binding z-score,[6],-0.555
same,PBM binding z-score,[7],-0.856
same,PBM binding z-score,[8],-0.492
same,PBM binding z-score,[9],-1.62
same,PBM binding z-score,[10],-0.0266
ACAGACAGGTGAAGAAGGTAACTCAGGCTATCAT,PBM binding z-score,[1],0.468
same,PBM binding z-score,[2],0.733
same,PBM binding z-score,[3],0.175
same,PBM binding z-score,[4],0.429
same,PBM binding z-score,[5],0.495
same,PBM binding z-score,[6],0.0318
same,PBM binding z-score,[7],0.0524
same,PBM binding z-score,[8],0.274
same,PBM binding z-score,[9],0.349
same,PBM binding z-score,[10],0.709
CCTTACGGGTCACTGACAGGTTATATCATTTGGA,PBM binding z-score,[1],3.09
same,PBM binding z-score,[2],3.76
same,PBM binding z-score,[3],1.37
same,PBM binding z-score,[4],0.355
same,PBM binding z-score,[5],2.85
same,PBM binding z-score,[6],3.69
same,PBM binding z-score,[7],0.432
same,PBM binding z-score,[8],4.84
same,PBM binding z-score,[9],0.665
same,PBM binding z-score,[10],4.08
TCTCTTAGTTGATTAGGGCAACCGAAACAGCGGA,PBM binding z-score,[1],2.63
same,PBM binding z-score,[2],1.67
same,PBM binding z-score,[3],0.796
same,PBM binding z-score,[4],1.17
same,PBM binding z-score,[5],1.28
same,PBM binding z-score,[6],0.757
same,PBM binding z-score,[7],0.477
same,PBM binding z-score,[8],0.892
same,PBM binding z-score,[9],0.846
same,PBM binding z-score,[10],1.51
CTCGAAAGGTCGGTTGAGGTGGGTATACGGATAA,PBM binding z-score,[1],-0.182
same,PBM binding z-score,[2],0.818
same,PBM binding z-score,[3],-0.122
same,PBM binding z-score,[4],-0.109
same,PBM binding z-score,[5],1.13
same,PBM binding z-score,[6],2.08
same,PBM binding z-score,[7],0.36
same,PBM binding z-score,[8],1.53
same,PBM binding z-score,[9],0.507
same,PBM binding z-score,[10],2.99
CCAGACAGGTAAGAAGGTAACTCAGCCTCGATTA,PBM binding z-score,[1],0.139
same,PBM binding z-score,[2],-0.122
same,PBM binding z-score,[3],-0.475
same,PBM binding z-score,[4],-0.368
same,PBM binding z-score,[5],0.961
same,PBM binding z-score,[6],0.129
same,PBM binding z-score,[7],0.112
same,PBM binding z-score,[8],0.274
same,PBM binding z-score,[9],0.51
same,PBM binding z-score,[10],0.0631
CAAACTAGGTCAAGGTCCAAGTCGGTTTGTGCCA,PBM binding z-score,[1],8.66
same,PBM binding z-score,[2],8.37
same,PBM binding z-score,[3],3.91
same,PBM binding z-score,[4],1.65
same,PBM binding z-score,[5],2.64
same,PBM binding z-score,[6],1.63
same,PBM binding z-score,[7],-0.0807
same,PBM binding z-score,[8],2.31
same,PBM binding z-score,[9],0.849
same,PBM binding z-score,[10],4.18
TTACCAAGGTGAGCTGAGGACGTTGATCCAACTC,PBM binding z-score,[1],0.681
same,PBM binding z-score,[2],1.36
same,PBM binding z-score,[3],-0.327
same,PBM binding z-score,[4],-0.329
same,PBM binding z-score,[5],-0.722
same,PBM binding z-score,[6],2.25
same,PBM binding z-score,[7],-0.289
same,PBM binding z-score,[8],1.03
same,PBM binding z-score,[9],-0.906
same,PBM binding z-score,[10],1.05
GCTGCTATGTCAACTGATGGTCAGCTAAAGCTCG,PBM binding z-score,[1],0.616
same,PBM binding z-score,[2],-0.0594
same,PBM binding z-score,[3],-1.42
same,PBM binding z-score,[4],-1.27
same,PBM binding z-score,[5],-1.18
same,PBM binding z-score,[6],-0.32
same,PBM binding z-score,[7],-0.913
same,PBM binding z-score,[8],-0.149
same,PBM binding z-score,[9],-1.19
same,PBM binding z-score,[10],0.753
CCTACTGGGCCCAAGGTCATTGATTCCAATGCTC,PBM binding z-score,[1],-0.0484
same,PBM binding z-score,[2],3.05
same,PBM binding z-score,[3],-0.816
same,PBM binding z-score,[4],-1.27
same,PBM binding z-score,[5],1.42
same,PBM binding z-score,[6],3.24
same,PBM binding z-score,[7],1.78
same,PBM binding z-score,[8],3.17
same,PBM binding z-score,[9],0.145
same,PBM binding z-score,[10],2.79
CCTAGCAGGCCAGGGTCATTCAAGCATTTCGCTT,PBM binding z-score,[1],0.315
same,PBM binding z-score,[2],0.694
same,PBM binding z-score,[3],-0.751
same,PBM binding z-score,[4],-1.91
same,PBM binding z-score,[5],1.59
same,PBM binding z-score,[6],3.11
same,PBM binding z-score,[7],-0.0887
same,PBM binding z-score,[8],3.29
same,PBM binding z-score,[9],-0.222
same,PBM binding z-score,[10],2.57
ACTATTAGTTCACTTAGGGCAACCGATACGACGC,PBM binding z-score,[1],0.466
same,PBM binding z-score,[2],0.672
same,PBM binding z-score,[3],1.13
same,PBM binding z-score,[4],1.63
same,PBM binding z-score,[5],0.741
same,PBM binding z-score,[6],1.86
same,PBM binding z-score,[7],5.76
same,PBM binding z-score,[8],0.774
same,PBM binding z-score,[9],0.399
same,PBM binding z-score,[10],2.35
CATCCAAGGTCATAGGAGGTCAGTGAAGACAGAT,PBM binding z-score,[1],3.6
same,PBM binding z-score,[2],4.75
same,PBM binding z-score,[3],3.02
same,PBM binding z-score,[4],2.08
same,PBM binding z-score,[5],5.33
same,PBM binding z-score,[6],6.96
same,PBM binding z-score,[7],4.63
same,PBM binding z-score,[8],6.4
same,PBM binding z-score,[9],3.27
same,PBM binding z-score,[10],5.38
GCAGACAGGTGATACGCAGGTAACTCAGGGTGGC,PBM binding z-score,[1],-0.192
same,PBM binding z-score,[2],-0.471
same,PBM binding z-score,[3],-0.737
same,PBM binding z-score,[4],-0.846
same,PBM binding z-score,[5],-0.0293
same,PBM binding z-score,[6],-0.424
same,PBM binding z-score,[7],-0.57
same,PBM binding z-score,[8],0.0928
same,PBM binding z-score,[9],-0.408
same,PBM binding z-score,[10],-0.253
TCATATAGCTAATACAGGTGAAAGTCGGCATCTA,PBM binding z-score,[1],1.68
same,PBM binding z-score,[2],0.828
same,PBM binding z-score,[3],0.761
same,PBM binding z-score,[4],0.528
same,PBM binding z-score,[5],0.511
same,PBM binding z-score,[6],0.475
same,PBM binding z-score,[7],-0.0901
same,PBM binding z-score,[8],0.626
same,PBM binding z-score,[9],0.67
same,PBM binding z-score,[10],0.139
AGAATGAGGTTAAGATCAGGGAGACAGAATACAT,PBM binding z-score,[1],3.04
same,PBM binding z-score,[2],2.59
same,PBM binding z-score,[3],1.8
same,PBM binding z-score,[4],0.747
same,PBM binding z-score,[5],0.955
same,PBM binding z-score,[6],1.26
same,PBM binding z-score,[7],0.933
same,PBM binding z-score,[8],1.95
same,PBM binding z-score,[9],0.709
same,PBM binding z-score,[10],1.91
